An excerpt weighted towards active compounds, which were near 3% of everything screened.
BCR signal inh: chronic active BCR signaling inhibition; 340,000 compounds, 0.05% hits; ABC-DLBCL IkBa-CBG/CBR reporter, luminescence ratio, 4 h; Potency, µM (highest dose often 46.1 µM), usual class: inhibitors; active = well fitted inhibition curve with a large enough effect in the signal ratio, with a control signal flat, not every such curve was filed as active; inconclusive = small, poorly fitted or top-dose-only effect, or effect the other way, or a change in a side signal; the % refers to the signal ratio
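TMD8 ABC-DLBCL cells carrying doxycycline-inducible green luciferase fused to IkappaBalpha plus unfused red luciferase were exposed to compounds (up to 46 uM) for 4 hrs at 37C. Activity came from the overlap-corrected green/red luminescence ratio.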
12-LOX inh: ALOX12 (human) lipoxygenase inhibition | P18054 | purified 12hLO, xylenol orange hydroperoxide absorbance | Potency, µM (doses to about 108 µM), usual class: inhibitors | 580,000 compounds, 1.1% hits | AID 1671190; active = well fitted inhibition curve with a large enough effect; inconclusive = small, poorly fitted or top-dose-only effect, or another doubt; inactive = no such curve, though single readings can be large or run the other way
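Purified human 12hLO at 150 nM in 25 mM Hepes, 0.01% Triton X-100, pH 7.0, preincubated 15 min at room temperature with compound. Reaction started with 40 uM arachidonic acid, 30 min at room temperature. Hydroperoxide measured by Fe-xylenol orange, 573/405 nm absorbance ratio.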
hERG WT inh: blocks the wildtype human KCNH2 potassium channel; Q12809; U2OS, BacMam KCNH2, thallium flux FluxOr; active compounds read low; activity change, % at 1.84 µM; 340,000 compounds, 0.37% hits;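 active = maximum activity change below -70%; inconclusive = maximum activity change between -70% and -50%; inactive = maximum activity change above -50%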
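U2OS cells transduced with wild-type KCNH2 virus are loaded with FluxOr dye for 45 min, and thallium flux is measured in kinetic reads before and after stimulation buffer. Rate constants are normalized to DMSO controls.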
ClpP mod: qHTS Assay for Activators of ClpP; 340,000 compounds, 1.9% hits; ATP-dependent Clp protease proteolytic subunit (Bacillus subtilis (strain 168)), P80244; AID 651965, 2013; Potency, µM (doses to about 57.5 µM); purified B. subtilis ClpP, FRET peptide cleavage, 20 min; active = well fitted falling curve with a large enough effect; inconclusive = small, poorly fitted or top-dose-only effect; inactive = no such curve, though single readings can be large or run the other way; also: the source files actives as falling curves though it sought activators and does not explain the sign; nearly all actives have a fitted effect of over 65% in size
Target sequence (P80244 whole entry, looked up): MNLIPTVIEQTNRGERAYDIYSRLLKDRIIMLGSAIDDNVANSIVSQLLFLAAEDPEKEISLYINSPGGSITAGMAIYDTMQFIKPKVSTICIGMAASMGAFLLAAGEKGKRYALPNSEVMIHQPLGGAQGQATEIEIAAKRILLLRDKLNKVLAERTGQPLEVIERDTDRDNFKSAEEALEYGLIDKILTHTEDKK
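FRET quenching reversal measured ClpP activation: 10 microg/mL B. subtilis ClpP at pH 8 with the FRET-FV decapeptide, read at 430 nm after 320 nm excitation. The 20-min minus 0-min signal was scaled between DMSO/no-enzyme wells and ADEP (5.8 microM final).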
KCNH2 3.1 block: KCNH2 3.1 (human) potassium channel inhibition; activity change, % (tested at about 1.8 µM); U2OS KCNH2 3.1, thallium flux FluxOr; active compounds read low; 340,000 compounds, 0.95% hits;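 active = maximum activity change below -70%; inconclusive = maximum activity change from -70% to -50%; inactive = maximum activity change above -50%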;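 also: thallium influx rate constant from kinetic fluorescence after stimulation buffer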
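Thallium flux read-out: FluxOr dye with Red40 quencher in HBSS/HEPES, 45 min at RT. Rate constants from kinetic reads were normalized to positive and negative DMSO controls. Cells: U2OS virally expressing the 3.1 isoform.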
LDHA block: inhibitors of human lactate dehydrogenase A; P00338; purified LDHA, NADH/diaphorase-resazurin fluorescence; active compounds read low; activity change, % (values are at about 110 or 230 µM); 480,000 compounds, 0.15% hits; AID 1347041; in the data active = activity change below about -30%; inconclusive = mostly about -25% to -30%
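Resorufin fluorescence (ex540/em590), read at 0 and 20 min after diaphorase/resazurin addition, reports the NADH left after a 5 min room-temperature reaction of 2 nM human LDH5 with 0.06 mM NADH and 0.2 mM pyruvate.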
Hits are given with their value; i = inactive; ? = inconclusive; nt = not tested or not shown; ! = a repeat was not active.

SMILES	BCR signal inh	12-LOX inh	hERG WT inh	ClpP mod	KCNH2 3.1 block	LDHA block
CCSc1oc(-c2ccc(F)cc2)nc1S(=O)(=O)c1ccc(C)cc1	nt	39.8µM!	nt	?	nt	i
Cn1c(SCC(=O)Nc2ccccc2Cl)nnc1C1CC1	i	i	i	nt	i	i
CCc1ccc(C(=O)NNC(=O)OC)cc1	?	i	i	14.1µM	i	i
CC(=O)COc1ccc2c(C)c(CC(C)C)c(=O)oc2c1	nt	i	nt	nt	nt	i
COc1cc(/C=C2\CC/C(=C\c3cc(OC)c(O)c(OC)c3)C2=O)cc(OC)c1O	?	20µM	i	i	i	i
Cc1cccc2cc3c(N)c(C(=O)N4CCOCC4)sc3nc12	?	25.1µM	i	i	i	i
Cn1nc(CC(=O)NCc2ccccc2CN2CCCCC2)c2ccccc2c1=O	nt	i	nt	nt	nt	i
CCOC(=O)C1CCN(S(=O)(=O)c2cccc(-c3cn4cc(Cl)ccc4n3)c2)CC1	i	i	i	?	i	i
O=C(c1ccccc1Cl)N1CCC(n2c(=O)[nH]c3ccccc32)CC1	nt	i	nt	nt	nt	nt
COc1cccc(OCC(O)CN2CCN(c3ccc(Cl)cc3)CC2)c1 (stereo not given)	i	i	i	i	i	i
COc1ccc(C(=O)OCc2nc(N)c3ccccc3n2)c(O)c1	nt	i	nt	nt	nt	i
O=C(Nc1ncc(Cc2ccc(SC(F)F)cc2)s1)c1ccc(OC(F)F)cc1	?	i	i	i	-82	i
O=C(OCc1ccccc1)/C(=C/c1cccc2ccccc12)NC(=O)c1ccccc1	i	i	i	i	i	i
O=Cc1cn(-c2ccccc2)nc1-c1cc2cc(O)ccc2oc1=O	i	i	i	i	i	i
O=C(Nc1ccc2ncccc2c1)c1ccccc1	i	?	i	nt	i	i
Cc1ccc(S(=O)(=O)N(C)C)cc1NC(=O)c1cc(-c2ccco2)nc2ccccc12	i	nt	i	28µM	i	i
CC(=O)c1ccc(N2CCN(c3ccnc4cc(Cl)ccc34)CC2)cc1	i	i	i	nt	-90.7	i
O=C1C2CC=C(Cl)CC2C(=O)N1CC1OCCc2ccccc21 (stereo not given)	i	20µM	i	i	i	i
COc1ccccc1C(=O)NCCNc1nc2cc(C)cc(C)c2cc1C#N	i	i	i	i	i	i
CNC(=O)CSc1nc(NC2CC2)c2ccccc2n1	nt	i	nt	nt	nt	i
O=C(/C=C/c1ccc(-c2ccc(Cl)cc2Cl)o1)c1ccc(Br)cc1	nt	8.9µM	nt	nt	nt	i
CCCOC(=O)c1cn(C)nc1S(=O)(=O)N1CCSCC1	nt	?	nt	nt	nt	i
Clc1ccc(C2Nc3cccc4cccc(c34)N2)cc1Cl	?	i	i	i	i	i
COc1ccc(-c2csc3nc(C)nc(N4CCC(C)CC4)c23)cc1OC	?	i	i	i	-137	i
COC(=O)c1c(S(N)(=O)=O)c2ccccc2n1C	i	i	i	28µM	i	i
SMILES	BCR signal inh	12-LOX inh	hERG WT inh	ClpP mod	KCNH2 3.1 block	LDHA block
Cc1n[nH]c(=S)c2nn(-c3ccccc3F)c(C)c12	i	?	i	i	i	i
CCOC(=O)c1cc(-c2ccc(S(=O)(=O)Nc3cccc(Cl)c3C)s2)on1	nt	?	nt	nt	nt	i
Cc1cccc(NC(=O)C(C)Sc2ccccc2C(=O)NCC(=O)C(C)(C)C)c1 (stereo not given)	nt	i	nt	nt	nt	i
O=c1c(-c2ccc(Cl)cc2)coc2c(CN3CCOCC3)c(O)ccc12	i	i	i	28.2µM	i	i
CCN1CCN(C(C(=O)NC2CCCCC2)C2CC2)CC1 (stereo not given)	nt	i	nt	i	nt	i
O=C1CC(c2ccccc2)(c2ccccc2)c2ccccc21	nt	i	-95	32µM	-103	i
O=C1CCCN1CCCN1C(=O)[C@@H]2C[C@@H](O)CN2C2(CN(Cc3ccccc3)C2)C1=O	nt	i	nt	nt	nt	nt
Cc1cc(C(F)(F)F)n2nc(C(=O)O)c(Cl)c2n1	i	44.7µM	i	i	i	i
COc1ccc(-c2cc(C(F)(F)F)nc(SCC(=O)NCc3cccs3)n2)cc1OC	i	i	i	25µM	i	i
CSc1ccccc1NC(=O)CN(C)Cc1c(O)ccc2ccccc12	i	5.01µM	i	nt	i	i
COc1ccc2cc(C(=O)N3CCN(c4ccccc4OC)CC3)[nH]c2c1	i	15.8µM	i	i	i	i
Cc1ccccc1C(=O)N1CCC(CCC(=O)N2CCN(c3ccccn3)CC2)CC1	nt	i	nt	nt	nt	nt
Cc1ccc(/C=C2/NC(=O)N(Cc3ccc(Br)cc3)C2=O)o1	i	45µM	i	i	i	i
Cc1ccc(NC(=O)N2CCC3(CC2)SCC(=O)N3Cc2ccco2)cc1Cl	nt	i	nt	nt	nt	nt
CCOC(=O)c1cc(C#N)c(N)nc1C	i	i	i	22µM	i	i
CN(c1ncnc2c1c(-c1ccccc1)cn2-c1ccc(F)cc1)C1CCCCC1	?	i	nt	28µM	nt	i
O=C1CO[C@H]2CN(Cc3cccnc3)C[C@H]2N1Cc1cccc(C(F)(F)F)c1	nt	i	nt	nt	nt	nt
COCC(=O)NC[C@H]1OC[C@@H](NCc2ccc(F)cc2)[C@@H]1O	nt	i	nt	nt	nt	nt
Cc1ccc(C2NC(=O)N(CC(=O)Nc3ccc(Br)c(C)c3)C3=C2C(=O)OC3)cc1 (stereo not given)	nt	8.9µM	nt	nt	nt	nt
Cc1cc(C)c(NC(=O)CN(C)S(=O)(=O)c2ccc3c(c2)n(C)c(=O)c(=O)n3C)c(C)c1	i	i	i	i	i	i
Oc1cccnc1SCc1ccccc1	?	6.3µM	i	i	i	i
C=CCc1cccc2cc(C(=O)NC)c(=O)oc12	i	i	i	22µM	nt	i
CCOC(=O)C1=C(C)OC(N)=C(C#N)C1c1ccsc1 (stereo not given)	i	i	i	i	i	i
CC[n+]1c(C)cc(C)n1-c1ccccc1	i	39.8µM	i	nt	i	i
COc1ccc(Cl)cc1C(=O)N1CCC(N2CC3CC(C2)[C@H]2CCCC(=O)N2C3)CC1 (stereo not given in full)	nt	i	nt	nt	nt	nt
SMILES	BCR signal inh	12-LOX inh	hERG WT inh	ClpP mod	KCNH2 3.1 block	LDHA block
Cc1onc(-c2ccccc2)c1C(=O)Nc1ccc(NC(=O)c2c(-c3ccccc3)noc2C)cc1	nt	i	i	i	i	i
O=CN1CCN(C2CC(=O)N(c3ccc(Br)cc3)C2=O)CC1 (stereo not given)	i	i	i	35.5µM	i	i
CNCC12CC3CC(CC(C3)C1)C2	nt	i	nt	nt	nt	i
CC(=O)N1CCN(c2ccc(NC(=O)COc3c(C)cc(C)cc3Cl)cc2)CC1	nt	13µM	nt	nt	nt	i
CN(C)S(=O)(=O)c1cccc(NC(=O)COC(=O)[C@H](Cc2ccccc2)NC(=O)c2ccco2)c1	i	i	i	28µM	i	i
C[C@H](CO)N1C[C@H](C)[C@@H](CN(C)C(=O)Nc2ccccc2)Oc2ccc(NC(=O)Nc3ccc4c(c3)OCO4)cc2C1=O	?	i	i	i	-120	i

Bioassay records (PubChem BioAssay)
